In the library only some 2.4% were active in any assay of this set; here they are far more common.
Arbovirus inh – blocks arbovirus infection; arbovirus infection cell-based antiviral screen; inhibition, % at 10 µM; 0.37% of 200,000 active; in the data active = inhibition above about 30%
MEKK2mut PB1 HTS – signal of MEK5 binding to mutant human MEKK2 PB1 domain. 0.35% of 290,000 active. bead flow cytometry, Alexa488-MEK5 binding to MEKK2 mutant. percent response, % at 10 µM; in the data active = percent response above about 24%, passing the limit was not always enough
Pf gametocyte – kills late stage P. falciparum gametocytes | inhibition, % at 10.9 µM | 0.065% of 150,000 active | AID 743093 | P. falciparum stage V gametocytes, ATP luminescence, 24 h;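 active = inhibition above the mean plus 3 SD of compounds within the control limits, set per campaign, cut at about 38% in these data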;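 also: 0% = DMSO wells and 100% = medium only without gametocytes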
MEKK3 PB1 HTS – modulators (inhibitors or enhancers) of MEK5 binding to human MEKK3 PB1 domain; Q99759; bead-based flow cytometry, Alexa488-MEK5 binding to MEKK3; actives lie on both sides; 0 = blocked by unlabeled MEK5, 100 = vehicle; binding response (% of control), % at 10 µM; 1.4% of 290,000 active; AID 1529;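 active = binding response more than 3 SD above or below the average of its plate-row segment, actives on both sides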;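 also: Alexa488 bead fluorescence after subtracting the streptavidin-only scavenger bead signal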
Target sequence (Q99759 whole entry, looked up, the tested form may be a part): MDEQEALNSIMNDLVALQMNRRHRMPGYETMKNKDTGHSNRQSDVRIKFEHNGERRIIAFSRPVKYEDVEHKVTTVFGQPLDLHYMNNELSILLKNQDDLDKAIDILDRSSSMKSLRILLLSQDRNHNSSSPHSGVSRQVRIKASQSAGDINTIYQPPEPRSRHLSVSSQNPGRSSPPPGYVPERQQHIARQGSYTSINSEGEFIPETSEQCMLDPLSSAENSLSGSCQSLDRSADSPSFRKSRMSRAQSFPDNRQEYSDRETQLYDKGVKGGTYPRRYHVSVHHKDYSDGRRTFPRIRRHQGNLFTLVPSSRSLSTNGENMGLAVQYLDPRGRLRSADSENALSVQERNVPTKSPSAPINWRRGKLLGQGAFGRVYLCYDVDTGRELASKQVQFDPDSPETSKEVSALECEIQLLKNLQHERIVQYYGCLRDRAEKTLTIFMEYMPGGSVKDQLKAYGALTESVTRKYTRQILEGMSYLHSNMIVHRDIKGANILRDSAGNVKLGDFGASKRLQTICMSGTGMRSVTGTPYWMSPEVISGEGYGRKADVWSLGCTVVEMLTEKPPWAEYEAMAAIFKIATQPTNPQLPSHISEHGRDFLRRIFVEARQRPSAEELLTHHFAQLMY
MEKK2 WT-MEK5 – raises or lowers MEK5 binding to wildtype human MEKK2 PB1 domain. bead flow cytometry, Alexa488-MEK5 binding to MEKK2 WT; actives lie on both sides. Q9Y2U5. AID 1531. binding response (% of control), % at 10 µM. 1.1% of 290,000 active; in the data active = binding response below about 67% or above about 130%
MEKK2wt confirm – raises or lowers MEK5 binding to wildtype human MEKK2, retest; shares compounds with MEKK3 PB1 HTS; AID 1892; 2.4% of 5,900 active; bead flow cytometry, Alexa488-MEK5 binding to MEKK2 WT; actives lie on both sides; binding response (% of control), % at 10 µM; in the data active = binding response below about 16% or above about 210%; inactive = in between
MEKK2mut-MEK5 – signal of MEK5 binding to mutant human MEKK2, retest; shares compounds with MEKK3 PB1 HTS; bead flow cytometry, Alexa488-MEK5 binding to MEKK2 mutant; percent response, % at 10 µM; 2% of 5,900 active; AID 1893; in the data active = percent response mostly above about 71%, no sharp cut-off; inactive = mostly below about 38%;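 also: higher means compound restores mutant binding toward wildtype level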
MEKK3-MEK5 inh – MEKK3-MEK5 PB1 inhibition, single concentration confirmation. shares compounds with MEKK3 PB1 HTS. bead flow cytometry, Alexa488-MEK5 binding to MEKK3; active compounds read low. binding response (% of control), % at 10 µM. 1.8% of 5,900 active;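 active = binding response below 72% of control, or above a set upper limit, though filed actives all read lower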;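 also: 100% = DMSO only wells and 0% = binding blocked by excess unlabeled MEK5; lower values mean stronger disruption of MEK5 binding to MEKK3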
The depositor's hits bear a star; / = no result shown; [ ] = dose if it differs, or a comment.

SMILES | Arbovirus inh | MEKK2mut PB1 HTS | Pf gametocyte | MEKK3 PB1 HTS | MEKK2 WT-MEK5 | MEKK2wt confirm | MEKK2mut-MEK5 | MEKK3-MEK5 inh
O=c1[nH]c(=O)n(-c2ccccc2)c(O)c1N=Nc1ccc(Br)cc1 | 3 | 1 | -29 | 101 | 98 | / | / | /
CCn1c(O)c(/C=N/N2CCOCC2)c(=O)n(CC)c1=S | 24 | 0 | -11 | 143* | 102 | 102 | -4 | 103
Cc1[nH]c2ccccc2c1C1=CCNCC1 | 46* | 144* | / | 113 | 76 | 107 | 2 | 103
O=C1NC(=O)[C@]2(Cc3ccccc3N3CCN(c4ccccc4)CC32)C(=O)N1Cc1ccccc1 (stereo not given in full) | 7 | 0 | -24 | 107 | 103 | / | / | /
CC(C)OP(=O)(OC(C)C)C(O)c1cccnc1 (stereo not given) | -6 | 0 | 7 | 113 | 99 | / | / | /
CCn1c(O)c(C=NCCN2CCOCC2)c(=O)n(CC)c1=S | / | 0 | -13 | 93 | 97 | / | / | /
CCOC(=O)C(O)(c1ccc(NC(=O)Oc2ccccc2)cc1)C(F)(F)F (stereo not given) | -4 | 3 | 2 | 130* | 107 | 107 | 10 | 103
CN1CCN(c2nc3c(c(=O)[nH]2)CCC3)CC1 | / | 3 | 20 | 105 | 103 | / | / | /
CCOc1ccc(-c2cc(C)[n+](CCO)c(-c3ccc(OCC)cc3)c2)cc1 | -6 | 9 | 3 | 101 | 113 | / | / | /
COc1ccc2[nH]cc(C3=CCNCC3)c2c1 | / | 174* | / | 109 | 182* | 123 | -18 | 98
COc1cccc(C2CCN(CC(=O)Nc3cc(Cl)ccc3OC)CC2O)c1 (stereo not given) | / | 8 | / | 109 | 110 | / | / | /
CC(NCc1ccc(Cl)c(Cl)c1)C(O)c1ccccc1 (stereo not given) | 22 | -7 | / | 97 | 98 | / | / | /
COc1cccc(-n2c(CN3CCN(C)CC3)nc3ccc([N+](=O)[O-])cc3c2=O)c1 | 5 | -1 | 4 | 98 | 102 | / | / | /
CC1CCCCC1NC(=O)CNC(=S)N1CC2CC(C1)c1cccc(=O)n1C2 (stereo not given) | / | -4 | / | 100 | 99 | / | / | /
COC(=O)c1ccc(C(C(=O)NC2CCCCC2)N(CCN2CCOCC2)C(=O)Cc2cccs2)cc1 (stereo not given) | 15 | -1 | -12 | 114 | 107 | / | / | /
O=C(O)[C@H]1NC[C@H]2C[C@H]21 | 5 | 7 | / | 105 | 102 | / | / | /
Cc1cc(C=C(C#N)C#N)ccc1N1CCCC1 | -2 | -12 | / | 82 | 63*[inhibitor] | 83 | -10 | 92
COc1ccc2c3c([nH]c2c1)C(C)=NCC3 | 16 | 4 | / | 82 | 29*[inhibitor] | 103 | -3 | 100
CC(C)COc1ccc(Cc2c(O)[nH]c(=S)[nH]c2=O)cc1 | / | 0 | -11 | 103 | 105 | / | / | /
Cc1ccsc1-c1nc(CSCC(=O)N2CCC3(CC2)OCCO3)c(C)o1 | 5 | 6 | / | 123* | 115 | 104 | 3 | 102
CCOc1cccc(CNCCc2c(C)[nH]c3ccc(OC(F)(F)F)cc23)c1O | / | 19 | / | 104 | 150* | 177 | 48 | 104
CCOC(=O)C(O)(c1ccc(NC(=S)NC(=O)c2ccc(Cl)cc2Cl)c(C)c1)C(F)(F)F (stereo not given) | -5 | 1 | 12 | 147* | 102 | 92 | -8 | 94
O=C1NC(=O)C2(C(=O)N1)C(c1ccc(F)cc1)NC(=S)NC2c1ccc(F)cc1 (stereo not given) | 3 | 2 | / | 103 | 99 | / | / | /
O=C1NC(=O)C2(Cc3ccccc3N3CCCC32)C(=O)N1Cc1ccccc1 (stereo not given) | 0 | -30 | -3 | -2.0*[inhibitor] | -30*[inhibitor] | 100 | 0 | 102
COC(=O)[C@@H]1C[C@]2(C(=O)O)c3ccccc3N(OOSc3ccccc3)[C@@H]2N1C(=O)OC | / | 7 | / | 108 | 108 | / | / | /
SMILES | Arbovirus inh | MEKK2mut PB1 HTS | Pf gametocyte | MEKK3 PB1 HTS | MEKK2 WT-MEK5 | MEKK2wt confirm | MEKK2mut-MEK5 | MEKK3-MEK5 inh
Cc1ccc(C(O)(C(=O)NNC(=O)CN2CCN(C)CC2)c2ccc(C)cc2)cc1 | -3 | 0 | / | 67*[inhibitor] | 101 | 106 | 6 | 107
Cc1[nH]c2ccc(OC(F)(F)F)cc2c1CCNCc1cccc([N+](=O)[O-])c1 | / | 25* | / | 108 | 148* | 170 | 45 | 104
CCOc1ccc(-c2cc(C)[n+](CCc3ccc(OC)c(OC)c3)c(-c3ccc(OCC)cc3)c2)cc1 | / | 37* | / | 113 | 141* | 51 | -13 | 86
CCCCCCCSc1cc(OC)c(CCNC)cc1OC | -36 | 23 | 2 | 92 | 149* | 130 | 11 | 81
Cc1[nH]c2ccc(OC(F)(F)F)cc2c1CCNCc1ccc(Cl)cc1 | / | 37* | / | 101 | 174* | 195 | 43 | 106
O=C1NC(=S)NC(=O)C1C/C=C/c1ccccc1 | -4 | -34 | -10 | 91 | -7.0*[inhibitor] | 96 | 0 | 104
COC(=O)C(O)(c1ccc(NC(=S)NC(=O)c2ccc(Cl)cc2Cl)cc1)C(F)(F)F (stereo not given) | 14 | 3 | -29 | 148* | 106 | 92 | -4 | 102
OC(c1ccccc1)(c1ccccc1)C1CN2CCC1CC2 (stereo not given) | -24 | -11 | / | 92 | 83 | / | / | /
CCOC(=O)c1c(C)n(Cc2ccccc2)c2ccc(OCC(O)CNC(C)(C)C)cc12 (stereo not given) | / | 21 | / | 107 | 150* | 150 | 36 | 106
NCCc1c[nH]c2ccccc12 | 5 | 11 | / | 92 | 138* | 113 | 9 | 103
C=C1C(O)(c2ccccc2)C2CC[N+]1(C)CC2 (stereo not given) | 14 | 1 | / | 100 | 103 | / | / | /

Screening results from PubChem BioAssay.
